KDM5B inhibitor: inhibitors of human KDM5B histone demethylase | KDM5B demethylase, FDH-coupled NADH fluorescence (FDH is formaldehyde dehydrogenase) | hit rate 2.6% among 220,000 | Q9UGL1 | Potency, µM (titrated, usually from 57.7 µM), hits mostly inhibitors; active = well fitted inhibition curve with a large enough effect; also: nearly all actives have a fitted effect of over 70% in size
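qHTS format, multiple compound concentrations. Buffer 50 mM HEPES pH 7.5/0.01% Tween-20; 200 nM KDM5BΔAP final; 10 min compound preincubation; substrate-mix levels 12.5 µM peptide, 25 µM α-KG, 0.25 mM NAD⁺; 30 min RT; ΔRFU.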
Of the large screens only hits and unclear results are named; the others gave an inactive call. The full list was thinned out, with hits kept by preference.

COc1ccc(-c2nc(N3CCOCC3)cc3c2CN(Cc2cnn(C)c2)C3=O)cc1OC	none
CO[C@@H]1COCC[C@H]1NC(=O)COc1cccc(-n2cnnn2)c1	none
O=C(N[C@H]1C[C@H]2C(=O)Nc3ccccc3C(=O)N2C1)c1ccccc1	none
O=C(COc1ccc2c(=O)c(-c3ccc(Cl)cc3)coc2c1)Nc1ccccc1	none
Cc1nn(Cc2ccccc2)c(C)c1[C@@H]1C=C[C@@H](NS(=O)(=O)c2cccs2)C1	none
COc1ccc(-c2ccnc3nc(C4CCC4)nn23)c(F)c1	KDM5B inhibitor 28µM
Cc1ccc(CNC(=O)c2ccc(-c3ccc(N4CCSCC4)nc3)cc2)o1	none
Cc1csc(SCC(=O)Nc2ccc(C(N)=O)cc2)n1	none
CCc1csc(CNC(=O)c2ccc(N3CCSCC3)nc2)n1	none
CCOC(=O)c1c(NC(=O)c2nc3nc(C)cc(C(F)F)n3n2)sc2c1CCC(CC)C2 (centres undefined)	none
N#Cc1nc(-c2ccc(S(=O)(=O)N3CCCCCC3)cc2)oc1NCc1ccc2c(c1)OCO2	none
O=C(O)c1ccc(CN2C[C@@H](F)[C@@H](OCc3nc4ncccc4[nH]3)C2)cc1	none
COC(=O)c1ccc(/C=C/C(=O)c2ccc3cc(OC)ccc3c2)cc1	none
CCN1C(=O)C(Cc2cc(OC)ccc2OC)c2ccccc21 (centres undefined)	none
CO[C@@H]1COCC[C@H]1NC(=O)CCc1ccc(-c2ccc(Cl)cc2)[nH]1	KDM5B inhibitor 28µM
CCC(C)NC(=O)c1cccc(N(C)C)c1 (centres undefined)	none
Cc1cccc(OCCn2c(C)nc3cc(C)c(C)cc32)c1	none
COc1ccc2cc(C(=O)NC3CCN(C(=O)N4CC5CC(C4)[C@H]4CCCC(=O)N4C5)CC3)[nH]c2c1 (some centres undefined)	KDM5B inhibitor 28µM
N#Cc1ccc(N2CCN(C(=O)CCn3cncn3)CC2=O)cc1	none
CCOc1ncccc1C(=O)N1CCc2onc(-c3ccccc3F)c2C1	none
O=C(Cc1cccs1)N1CCC(Nc2cccnc2)C1 (centres undefined)	none
CC1(C)CC(=O)CC(C)(C)N1	none
COc1ccc(S(=O)(=O)c2c(C)c(C)n(CC(C)C)c2NC(=O)C2CCCO2)cc1 (centres undefined)	none
COc1cccc(-c2nc(-c3c(C)noc3C)cc3c2cc(C)n3CCN(C)C)c1	KDM5B inhibitor 39.8µM
O=C(NCc1ccccc1)c1ccnc(-c2nnc3ccc(N4CCOCC4)nn23)c1	none
O=C(NCc1cccnc1)N1CCN(S(=O)(=O)c2cc(Cl)ccc2Cl)CC1	none
COc1ccc2[nH]c(CO)cc2c1	none
O=S(=O)(Nc1nc2ccccc2nc1NCc1ccccc1Cl)c1cccs1	none
Cc1cc(Cl)ccc1OCC(=O)OCC(=O)Nc1ccccc1Br	none
Cc1c(C(=O)N2CCCCC2)sc2nc(-c3ccc(F)cc3)cn12	none
Nc1ncccc1CN1CCc2c(n(Cc3ccccc3)n(-c3ccccc3)c2=O)C1	none
O=C(c1ccsc1)N1CCN(c2cc(-c3ccc(Cl)cc3)[nH]n2)CC1	none
CCCCN1CCN(C(=O)c2cn3ccnc(-c4ccccc4)c3n2)CC1	none
Cc1ccc(NC(=O)c2cc3c(N4CCSCC4)nc(C)cn3n2)c(C)c1	KDM5B inhibitor 32µM
COc1ccc(-c2cnc3[nH]cc(CC(=O)NCc4cnccn4)c3c2)cc1	none
CCn1cc(CN2CCN(C(=O)CCc3ccccc3)CC2)ccc1=O	KDM5B inhibitor 7.1µM
Cc1ccc2c(c1)SC(C(=O)O)C2 (centres undefined)	none
NCCC/C(=N/O)c1cccs1	none
COCc1cc(N2CCc3onc(-c4cccc5ccccc45)c3C2)ncn1	KDM5B inhibitor 28µM
Cc1nc2ccc(Cl)cc2cc1C(=O)NCc1cccnc1OC(C)C	none
COCCN1C(=O)[C@@H]2C[C@@H](CN2Cc2ccccc2)Oc2ccccc21	none
CC(C)(C)c1ccc(C(=O)N2CCCC3(C2)NC(=O)N(Cc2ccccc2)C3=O)cc1 (centres undefined)	none
CCOc1ccc(-c2nc(CSc3nc4c(=O)[nH]cnc4n3C)c(C)o2)cc1OC	none
COc1cccc(-c2cc3c(ccn3Cc3cccnc3)c(C3=CCOCC3)n2)c1OC	KDM5B inhibitor 28.2µM
CCOC(=O)N1CCN(C(=O)Cn2nc(-c3ccccc3F)ccc2=O)CC1	none
CN(C)C[C@@H]1CN(c2ccncn2)C[C@H]1NC(=O)COc1ccc(Cl)cc1	none
O=C(Cc1coc2cc3c(cc12)CCC3)NC1CCSc2c(F)cccc21 (centres undefined)	none
COc1ccccc1-c1nc(C(=O)NCCc2ccc(Cl)cc2)n2ccncc12	KDM5B inhibitor 79µM
CN1CCN(c2cc(=O)c3ccnc(-c4cccc(F)c4)c3o2)CC1	KDM5B inhibitor 35.5µM
c1ccc(N2CC3(CN(CC4CC4)CC3CNc3cccnc3)C2)cc1 (centres undefined)	none
CCC1CCCCN1C(=O)CCn1cnc2c1c(=O)n(C)c(=O)n2C (centres undefined)	none
O=C(NCc1ccc2c(c1)OCO2)c1ccc(CN2CCc3ccccc3C2)cc1	none
CCOc1cccc(CNCc2cccs2)c1OCc1ccccc1	none
O=C(NCc1ccccc1S(=O)(=O)N1CCOCC1)c1ccc(OC(F)F)cc1	none
COC(=O)CSc1n[nH]c(=O)c2cc(-c3ccc(OC)c(OC)c3)nn12	none
C[S+](=O)([O-])N1CC2(Cc3ccccc31)CN(C(=O)c1ccccc1Cl)C2	none
O=C(c1ccc2c(c1)OCO2)N1CCC(N2CCNC2=O)CC1	none
O=C(O)C(c1c[nH]c2ccc(Br)cc12)N1CCN(c2ncc(Br)cn2)CC1 (centres undefined)	none
Cc1ccc(Sc2ccc(NC(=O)c3ccccc3)cc2)c(C)c1	none
CN(Cc1ccccc1)C(=O)CCNc1c(-c2cccc(F)c2)nc2cnccn12	KDM5B inhibitor 25µM
N#Cc1ccc(/C=C/c2ccc3c([N+](=O)[O-])cccc3n2)cc1	none
Cn1cnc2ccc(-c3ccncc3)nc2c1=O	none
O=C(CN1CCOCC1)N1CCC2(CC1)CN(C1CCC1)CC2CO (centres undefined)	none
C/C(=C/C(=O)C(F)(F)F)N1CCN(Cc2ccccc2)CC1	none
COc1ccc(CCNC(=O)c2nc(SCc3ccccc3F)ncc2Cl)cc1OC	none
CCNc1ncnc2c1CN(C1CCNCC1)C(=O)CN2C	KDM5B inhibitor 56µM
O=S(=O)(c1cccnc1)N1CCc2onc(-c3cccc4ccccc34)c2C1	KDM5B inhibitor 32µM
Cn1cc(CN2Cc3c(cc(N4CCOCC4)nc3-c3ccc(CO)cc3)C2=O)cn1	KDM5B inhibitor 35µM
COc1ccccc1-c1cn2c(n1)CO[C@@H](CNC(=O)NCc1ccccc1)C2	none
Cc1ccc(C(=O)/C=C/c2ccccc2F)o1	none
O=C(NCC1CN(Cc2cccc(O)c2)CC12CN(c1ccccc1)C2)c1ccccc1 (centres undefined)	none
O=c1cc(-c2ccncc2)oc2c(-c3cccc(CO)c3)nccc12	KDM5B inhibitor 35.5µM
Cc1ncsc1CN1CCC2(CC1)CN(C1CCC1)CC2CO (centres undefined)	none
CC(Oc1cc(Cl)ccc1Cl)c1nc(-c2cccnc2)no1 (centres undefined)	none
c1coc(CN2CC(Oc3ccc(-c4noc(-c5ccncc5)n4)cc3)C2)c1	none
CC(=O)N1CCC(N2CCC[C@H]2c2nc(-c3ccc(-n4ccnc4)nc3)no2)CC1	none
CC(C)(C)c1ccc(C(=O)NC(Nc2cccc(Cl)c2)C(Cl)(Cl)Cl)cc1 (centres undefined)	none
O=C(c1ccc(Br)cc1)N1CCc2[nH]nc(C(=O)N3CCOCC3)c2C1	none
O=C(NCCN1CCOCC1)c1ccc(-c2ccc(N3CCSCC3)nc2)cc1	KDM5B inhibitor 28µM
O=C(CC1(C(=O)O)CCCCC1)Nc1ccccc1CO	none
O=C(NCc1cnn(-c2ccccc2)c1)C1CCN(S(=O)(=O)c2ccccc2)CC1	none
O=C(c1n[nH]c2c1CCCC2)N1CCC(n2cc(-c3nc(-c4ccccc4)no3)nn2)CC1	none
CCOC(=O)c1ccccc1NC(=O)CN1CCCN(Cc2cccc(OC)c2)S1(=O)=O	none
C#CCNC(=O)c1ccc(-n2ccc(C(F)(F)F)n2)cc1	none
CN1C[C@@H](NC(=O)Nc2ccc(F)cc2F)C[C@H]1c1nc(-c2ccccc2)no1	none
